Test results reported in PubChem BioAssay AID1159580 (chemical genetic matrix, 2015).
Among all 5,500 compounds or so, about 2,000 (36%) were called active. Another 18% or so got no clear call; they are omitted. Cut-off read from the data, not from the text of the source: active = normalized growth mostly below about 0.91 (no sharp cut-off); inconclusive = no clear call, values can overlap the other calls; inactive = mostly above about 0.92. The list shows a part of the results.

Test: chemical genetic growth profiling, strain panel (AID 1159580);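 note: tested at 20 µM; growth read once vehicle control cultures reached saturation at 30 °C; 1 = growth at the plate median or of vehicle wells; lower values mean less growth of the strain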
Conditions: S. cerevisiae deletion strains, growth OD

Measured: normalized growth

CC(=O)O[C@@H]1CC2C(C)(C)C=CC(=O)[C@]2(C)C2CC[C@@]3(C)[C@H](c4ccoc4)OC(=O)C4OC43[C@@]21C (some centres not stated)
inactive: locus YAL021C, strain ccr4, hits give low values 0.985 | locus YAL026C, strain drs2, hits give low values 1 | locus YAL030W, strain snc1, hits give low values 0.999 | locus YBL061C, strain skt5, hits give low values 1 | locus YBR009C, strain hhf1, hits give low values 1 | locus YBR021W, strain FUR4, hits give low values 1.04 | locus YBR023C, strain chs3, hits give low values 0.988 | locus YBR171W, strain sec66, hits give low values 1.01 | locus YBR229C, strain ROT2, hits give low values 1.01 | locus YBR231C, strain swc5, hits give low values 1.01 | locus YBR279W, strain paf1, hits give low values 1 | locus YCL011C, strain gbp2, hits give low values 0.998 | locus YCL016C, strain dcc1, hits give low values 1 | locus YCL029C, strain bik1, hits give low values 1 | locus YCL061C, strain MRC1, hits give low values 0.998 | locus YCL069W, strain vba3, hits give low values 0.992 | locus YCR088W, strain abp1, hits give low values 0.994 | locus YDL005C, strain med2, hits give low values 0.987 | locus YDL035C, strain GPR1, hits give low values 1.03 | locus YDL040C, strain nat1, hits give low values 0.986 | locus YDL074C, strain BRE1, hits give low values 1.03 | locus YDL101C, strain DUN1, hits give low values 1.01 | locus YDL134C, strain PPH21, hits give low values 1.02 | locus YDL185W, strain tfp1, hits give low values 0.984 | locus YDL192W, strain arf1, hits give low values 1 | locus YDR001C, strain nth1, hits give low values 0.995 | locus YDR069C, strain doa4, hits give low values 0.985 | locus YDR101C, strain arx1, hits give low values 1 | locus YDR137W, strain rgp1, hits give low values 0.974 | locus YDR159W, strain sac3, hits give low values 0.988 | locus YDR162C, strain NBP2, hits give low values 1.04 | locus YDR195W, strain ref2 1 | locus YDR297W, strain sur2, hits give low values 0.994 | locus YDR318W, strain mcm21, hits give low values 1.01 | locus YDR334W, strain swr1, hits give low values 1.01 | locus YDR335W, strain msn5, hits give low values 0.997 | locus YDR388W, hits give low values 1 | locus YDR392W, strain spt3, hits give low values 0.963 | locus YDR502C, strain sam2, hits give low values 0.991 | locus YEL003W, strain gim4, hits give low values 0.984 | locus YEL037C, strain rad23, hits give low values 0.998 | locus YEL061C, strain CIN8 (second series), hits give low values 0.995 | locus YER015W, strain faa2, hits give low values 1 | locus YER016W, strain bim1, hits give low values 0.993 | locus YER110C, hits give low values 1 | locus YER111C, strain swi4, hits give low values 1 | locus YER155C, strain BEM2 (second series), hits give low values 0.996 | locus YER155C, strain BEM2, hits give low values 1.01 | locus YER167W, strain BCK2, hits give low values 1.03 | locus YFR010W, strain ubp6, hits give low values 1.04 | locus YGL078C, strain dbp3, hits give low values 0.986 | locus YGL086W, strain mad1, hits give low values 1 | locus YGL167C, strain pmr1, hits give low values 0.991 | locus YGL173C, strain kem1, hits give low values 0.996 | locus YGL227W, strain vid30, hits give low values 0.992 | locus YGL240W, strain doc1, hits give low values 0.983 | locus YGL248W, strain PDE1, hits give low values 1.02 | locus YGL253W, strain hxk2, hits give low values 0.977 | locus YGR135W, strain pre9, hits give low values 0.987 | locus YGR229C, strain SMI1, hits give low values 1.04 | locus YGR252W, strain gcn5, hits give low values 0.994 | locus YHR013C, strain ard1, hits give low values 1.01 | locus YHR027C, strain rpn1, hits give low values 1 | locus YHR030C, strain SLT2, hits give low values 1.01 | locus YHR079C, strain IRE1 (second series), hits give low values 1 | locus YHR094C, strain hxt1, hits give low values 0.995 | locus YHR129C, strain ARP1, hits give low values 1.02 | locus YHR142W, strain chs7, hits give low values 0.987 | locus YHR200W, strain rpn10, hits give low values 0.998 | locus YIL066C, strain RNR3, hits give low values 1.02 | locus YIL073C, strain SPO22, hits give low values 1.03 | locus YIL125W, strain kgd1, hits give low values 1.01 | locus YIR030C, strain dcg1, hits give low values 0.996 | locus YJL092W, strain hpr5, hits give low values 1 | locus YJL095W, strain BCK1 (second series), hits give low values 1 | locus YJL095W, strain BCK1, hits give low values 1.01 | locus YJL115W, strain asf1, hits give low values 1 | locus YJL129C, strain trk1, hits give low values 0.994 | locus YJL134W, strain LCB3, hits give low values 1.01 | locus YJL154C, strain vps35, hits give low values 0.999 | locus YJL164C, strain tpk1, hits give low values 0.996 | locus YJL166W, strain qcr8, hits give low values 0.992 | locus YJL168C, strain set2, hits give low values 1 | locus YJL187C, strain SWE1 (second series), hits give low values 1.01 | locus YJL187C, strain SWE1, hits give low values 1 | locus YJR043C, strain POL32, hits give low values 1.03 | locus YJR075W, strain HOC1, hits give low values 1.02 | locus YKL068W, hits give low values 1 | locus YKL085W, strain MDH1 (second series), hits give low values 1 | locus YKL085W, strain MDH1, hits give low values 1 | locus YKL160W, strain elf1, hits give low values 0.997 | locus YKL190W, strain CNB1, hits give low values 1.02 | locus YKR001C, strain vps1, hits give low values 1 | locus YKR026C, strain gcn3, hits give low values 0.996 | locus YKR091W, strain srl3, hits give low values 1 | locus YLL001W, strain dnm1, hits give low values 1.01 | locus YLL026W, hits give low values 1 | locus YLL041C, strain sdh2, hits give low values 1 | locus YLR027C, strain aat2, hits give low values 0.997 | locus YLR039C, strain RIC1, hits give low values 1.05 | locus YLR058C, strain SHM2, hits give low values 1.03 | locus YLR102C, strain apc9, hits give low values 0.998 | locus YLR221C, strain rsa3, hits give low values 0.991 | locus YLR258W, strain gsy2, hits give low values 0.984 | locus YLR262C, strain YPT6 (second series), hits give low values 1 | locus YLR262C, strain YPT6, hits give low values 1.09 | locus YLR268W, strain sec22, hits give low values 1 | locus YLR320W, strain mms22, hits give low values 0.999 | locus YLR330W, strain CHS5, hits give low values 1.01 | locus YLR342W, strain FKS1 (second series), hits give low values 0.989 | locus YLR342W, strain FKS1, hits give low values 1 | locus YLR357W, strain rsc2, hits give low values 1.02 | locus YLR370C, strain arc18, hits give low values 0.999 | locus YLR371W, strain rom2, hits give low values 1.01 | locus YLR384C, strain iki3, hits give low values 1.01 | locus YLR418C, strain cdc73, hits give low values 0.973 | locus YML016C, strain PPZ1, hits give low values 1.02 | locus YML032C, strain rad52, hits give low values 1 | locus YML120C, strain ndi1, hits give low values 1 | locus YML124C, strain tub3, hits give low values 1 | locus YMR058W, strain fet3, hits give low values 1 | locus YMR078C, strain ctf18, hits give low values 0.985 | locus YMR125W, strain sto1, hits give low values 0.999 | locus YMR129W, hits give low values 0.99 | locus YMR205C, strain PFK2, hits give low values 0.996 | locus YMR223W, strain ubp8, hits give low values 0.997 | locus YMR231W, strain pep5, hits give low values 0.973 | locus YMR307W, strain GAS1, hits give low values 1.02 | locus YNL067W, strain RPL9B, hits give low values 1.02 | locus YNL071W, strain lat1, hits give low values 0.994 | locus YNL128W, strain TEP1, hits give low values 1.02 | locus YNL209W, strain ssb2, hits give low values 1.01 | locus YNL233W, strain BNI4, hits give low values 1.02 | locus YNL248C, strain rpa49, hits give low values 1.01 | locus YNL250W, strain rad50, hits give low values 0.989 | locus YNL271C, strain bni1, hits give low values 1 | locus YNL298W, strain CLA4, hits give low values 0.998 | locus YNL307C, strain MCK1, hits give low values 0.993 | locus YNL322C, strain KRE1 (second series), hits give low values 1 | locus YNR049C, strain mso1, hits give low values 1 | locus YNR052C, strain pop2, hits give low values 1 | locus YOL012C, strain htz1 0.75 | locus YOL147C, strain pex11, hits give low values 0.995 | locus YOR001W, strain rrp6, hits give low values 0.995 | locus YOR061W, strain CKA2, hits give low values 1.02 | locus YOR069W, strain VPS5, hits give low values 1.01 | locus YOR070C, strain gyp1, hits give low values 0.998 | locus YOR080W, strain dia2, hits give low values 0.993 | locus YOR083W, strain WHI5, hits give low values 1 | locus YOR106W, strain vam3, hits give low values 1.01 | locus YOR136W, strain idh2, hits give low values 1 | locus YOR144C, strain elg1, hits give low values 1.01 | locus YOR184W, strain ser1, hits give low values 1.01 | locus YOR265W, strain rbl2, hits give low values 0.997 | locus YOR270C, strain vph1, hits give low values 0.956 | locus YOR290C, strain snf2, hits give low values 0.968 | locus YOR316C, strain cot1, hits give low values 0.993 | locus YPL051W, strain arl3, hits give low values 1.03 | locus YPL055C, strain LGE1, hits give low values 1.03 | locus YPL078C, strain atp4, hits give low values 0.983 | locus YPL106C, strain sse1, hits give low values 1.02 | locus YPL240C, strain hsp82, hits give low values 0.998 | locus YPR119W, strain clb2, hits give low values 0.998 | locus YPR141C, strain kar3, hits give low values 0.998 | locus YPR163C, strain tif3, hits give low values 1.01 | locus YPR167C, strain met16, hits give low values 0.997 | strain wtn01, hits give low values 1.01
